# Test results taken from PubChem BioAssay (NCATS).
# Records with an inconclusive call do not appear. A number with no mark means an inactive call. Activity calls are given as the source filed them. The call rests on the fitted dose curve; in most records, active means well fitted cell-killing curve with a large enough effect; inconclusive means small, poorly fitted or top-dose-only effect, or effect the other way; inactive means no such curve, though single readings can be large or run the other way.
# How the values were obtained:
# [1] = Quantitative High-Throughput drug screen in 47 multiple myeloma cell lines against the NCATS MIPE library collection: OCIMY5_PLB cell viability assay (AID 1918988); further: nearly all actives have a fitted effect of over 65% in size
# Outline: (§1)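 Viability after 48 h drug exposure was measured as ATP-dependent luminescence. Cells, 500 per well, sat at 37 °C under 5% CO2; DMSO wells set 100%, media-only wells 0%.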
# [2] = Quantitative High-Throughput drug screen in 47 multiple myeloma cell lines against the NCATS MIPE library collection: SKMM1_PLB cell viability assay (AID 1919863); conditions: SKMM1 myeloma viability, CellTiter-Glo ATP, 48 h; viability: stronger effect = lower value; further: nearly all actives have a fitted effect of over 35% in size
# Outline: as §1
# [3] = Quantitative High-Throughput drug screen in 47 multiple myeloma cell lines against the NCATS MIPE library collection: XG1_PLB cell viability assay (AID 1919866); further: nearly all actives have a fitted effect of over 35% in size
# Outline: as §1
# [4] = Quantitative High-Throughput drug screen in 47 multiple myeloma cell lines against the NCATS MIPE library collection: OPM1_PLB cell viability assay (AID 1918989); further: nearly all actives have a fitted effect of over 40% in size
# Outline: as §1
# [5] = Quantitative High-Throughput drug screen in 47 multiple myeloma cell lines against the NCATS MIPE library collection: OCIMY7_PLB cell viability assay (AID 1918987); further: nearly all actives have a fitted effect of over 65% in size
# Outline: as §1
# [6] = Quantitative High-Throughput drug screen in 47 multiple myeloma cell lines against the NCATS MIPE library collection: U266_ATCC cell viability assay (AID 1919864); further: nearly all actives have a fitted effect of over 35% in size
# Outline: as §1
# [7] = Quantitative High-Throughput drug screen in 47 multiple myeloma cell lines against the NCATS MIPE library collection: XG6_PLB cell viability assay (AID 1919865); further: nearly all actives have a fitted effect of over 40% in size
# Outline: as §1
# [8] = Quantitative High-Throughput drug screen in 47 multiple myeloma cell lines against the NCATS MIPE library collection: VP6_DJ cell viability assay (AID 1919867); further: nearly all actives have a fitted effect of over 40% in size
# Outline: as §1
# [9] = Quantitative High-Throughput drug screen in 47 multiple myeloma cell lines against the NCATS MIPE library collection: UTMC2_PLB cell viability assay (AID 1919868); conditions: CellTiter-Glo ATP luminescence, 48 h; viability (% of DMSO control): at 45.8 µM (top of the series); further: nearly all actives have a fitted effect of over 55% in size
# Outline: as §1
# Potency means the concentration at half of the fitted maximal effect.
smiles,measurement,setting,value
NCCCC(N)(C(=O)O)C(F)F (stereo unspecified),Potency,[1],0.332 µM (active)
same,viability,[2],97%
same,Potency,[3],inactive
Nc1ncnc2nc(-c3ccc(N4CCOCC4)nc3)cc(-c3cccc(Br)c3)c12,Potency,[1],16.6 µM (active)
same,Potency,[4],20.9 µM (active)
same,Potency,[3],16.6 µM (active)
Nc1nc2ccc(OC(F)(F)F)cc2s1,Potency,[5],inactive
same,Potency,[6],inactive
same,Potency,[7],inactive
same,Potency,[8],18.7 µM (active)
O=C1[C@H](Cc2ccc(O)cc2)N2C(=O)CCN(C(=O)NCc3ccccc3)[C@H]2CN1Cc1cccc2ccccc12,Potency,[1],4.18 µM (active)
same,Potency,[4],8.33 µM (active)
same,Potency,[2],6.62 µM (active)
same,Potency,[7],4.18 µM (active)
same,Potency,[3],9.35 µM (active)
CC(C)(Sc1ccc(CCN(CCCCC2CCCCC2)C(=O)NC2CCCCC2)cc1)C(=O)O,Potency,[5],14.8 µM (active)
same,Potency,[4],inactive
same,Potency,[2],14.8 µM (active)
same,Potency,[6],16.6 µM (active)
same,Potency,[3],inactive
same,Potency,[8],inactive
O=c1ncn2nc(Sc3ccc(F)cc3F)ccc2c1-c1c(Cl)cccc1Cl,Potency,[5],16.6 µM (active)
same,Potency,[4],16.6 µM (active)
same,Potency,[6],20.9 µM (active)
same,Potency,[8],9.35 µM (active)
Cc1cc(-c2ccc(CC(=O)Nc3ccc(-c4cccnc4)cc3)cc2)ccn1,Potency,[5],23.5 µM (active)
same,Potency,[4],20.9 µM (active)
same,Potency,[3],18.7 µM (active)
same,Potency,[8],11.8 µM (active)
CC(C)(C)OC(=O)CN(Cc1ccc(Cl)cc1)Cc1ccc([N+](=O)[O-])s1,Potency,[1],18.7 µM (active)
Cc1csc(NC(=O)c2sc3nc4c(c(C(F)(F)F)c3c2N)CCC4)n1,Potency,[5],2.35 µM (active)
same,Potency,[6],7.43 µM (active)
same,Potency,[3],2.35 µM (active)
same,Potency,[9],inactive
Cc1cc(Nc2nc(N[C@@H](C)c3ncc(F)cn3)ncc2Cl)n[nH]1,Potency,[1],7.43 µM (active)
same,Potency,[4],18.7 µM (active)
same,Potency,[6],9.35 µM (active)
same,Potency,[3],2.64 µM (active)
same,Potency,[8],6.62 µM (active)
same,Potency,[9],6.62 µM (active)
Cc1c(CCOc2ccc(C(=O)O)cc2)c2cc(Cl)ccc2n1C(c1ccccc1)c1ccccc1,Potency,[5],inactive
same,viability,[2],110%
same,Potency,[6],11.8 µM (active)
same,Potency,[3],inactive
CC(C[N+](C)(C)C)OC(N)=O (stereo unspecified),Potency,[1],16.6 µM (active)
same,Potency,[4],inactive
same,Potency,[6],inactive
Nc1nccc(-c2ccc3noc(-c4ccc(Cl)cc4)c3c2)n1,Potency,[5],20.9 µM (active)
same,Potency,[4],inactive
same,Potency,[3],3.72 µM (active)
same,Potency,[9],inactive
Cc1ccc(N(CC2=NCCN2)c2cccc(O)c2)cc1,Potency,[1],23.5 µM (active)
same,Potency,[4],23.5 µM (active)
same,Potency,[2],29.6 µM (active)
same,Potency,[8],inactive
N=c1nc(N2CCCCC2)cc(N)n1O,Potency,[5],37.2 µM (active)
same,Potency,[4],16.6 µM (active)
same,Potency,[6],inactive
same,Potency,[7],23.5 µM (active)
same,Potency,[3],26.4 µM (active)
NNCCc1ccccc1,Potency,[5],inactive
same,Potency,[4],inactive
same,Potency,[6],8.33 µM (active)
same,Potency,[7],inactive
NC(=O)c1ccc(-c2nc(-c3ccc4c(c3)OCCO4)c(-c3ccccn3)[nH]2)cc1,Potency,[1],18.7 µM (active)
same,viability,[2],112%
same,Potency,[7],8.33 µM (active)
same,Potency,[8],23.5 µM (active)
same,Potency,[9],inactive
C[C@@H]1CN(Cc2ccc(F)cc2)[C@@H](C)CN1C(=O)c1cc2c(C(=O)C(=O)N(C)C)cn(C)c2cc1Cl,Potency,[5],14.8 µM (active)
same,Potency,[4],29.6 µM (active)
same,Potency,[3],18.7 µM (active)
same,Potency,[8],14.8 µM (active)
CC(=O)NC(C)c1ccc(Oc2ccc(OC(C)C)cc2)cc1 (stereo unspecified),Potency,[5],2.35 µM (active)
same,Potency,[4],1.48 µM (active)
same,Potency,[6],inactive
same,Potency,[3],16.6 µM (active)
O=NN(CCCl)C(=O)NCCCl,Potency,[4],inactive
same,viability,[2],118%
same,Potency,[7],inactive
same,Potency,[3],inactive
same,Potency,[8],inactive
Oc1cccc(-c2nc(N3CCOCC3)c3oc4ncccc4c3n2)c1,Potency,[4],0.0855 µM (active)
same,Potency,[6],0.054 µM (active)
same,Potency,[7],0.136 µM (active)
same,Potency,[9],0.0382 µM (active)
COc1ccc(CCN2CCN(CCCc3ccccc3)CC2)cc1OC,Potency,[4],inactive
same,viability,[2],104%
same,Potency,[3],inactive
NC(=O)c1cnccn1,viability,[2],112%
same,Potency,[3],inactive
O=C1CCC(N2C(=O)c3ccccc3C2=O)C(=O)N1 (stereo unspecified),Potency,[4],inactive
same,Potency,[2],23.5 µM (active)
same,Potency,[6],18.7 µM (active)
same,Potency,[7],inactive
same,Potency,[3],3.72 µM (active)
O=S(=O)(N=Cc1c(O)ccc2ccccc12)c1cccs1,Potency,[4],7.43 µM (active)
same,Potency,[7],0.0935 µM (active)
same,Potency,[3],20.9 µM (active)
same,Potency,[9],18.7 µM (active)
c1ccc(-c2nn3c(c2-c2ccnc4cc(OCCN5CCOCC5)ccc24)CCC3)nc1,Potency,[4],inactive
same,Potency,[8],1.87 µM (active)
Cc1cccc(-c2[nH]c(C(C)(C)C)nc2-c2ccc3nccnc3c2)n1,Potency,[7],3.32 µM (active)
same,Potency,[8],2.96 µM (active)
same,Potency,[9],2.64 µM (active)
Cc1cccc(-c2nn(C(=S)Nc3ccccc3)cc2-c2ccnc3ccccc23)n1,Potency,[4],6.62 µM (active)
same,Potency,[8],9.35 µM (active)
CCC(C)N(C)C(=O)c1cc2ccccc2c(-c2ccccc2Cl)n1 (stereo unspecified),Potency,[4],inactive
same,Potency,[7],8.33 µM (active)
same,Potency,[3],5.26 µM (active)
same,Potency,[8],6.62 µM (active)
OC(CN1CCC(Cc2ccc(F)cc2)CC1)c1ccc(Cl)cc1 (stereo unspecified),Potency,[4],inactive
same,Potency,[3],inactive
same,Potency,[9],inactive
Cc1ccccc1C(C(=O)NC1CCCC1)N(C(=O)Cn1cnc2ccccc21)c1cccc(F)c1 (stereo unspecified),Potency,[2],10.5 µM (active)
same,Potency,[6],23.5 µM (active)
same,Potency,[3],18.7 µM (active)
same,Potency,[8],2.35 µM (active)
Cc1cc2c(F)c(Oc3ncnn4cc(OC[C@@H](C)O)c(C)c34)ccc2[nH]1,Potency,[4],20.9 µM (active)
same,Potency,[6],23.5 µM (active)
same,Potency,[7],0.743 µM (active)
CC(C)(C)NCC(O)c1ccc(O)c(CO)c1 (stereo unspecified),Potency,[4],inactive
same,Potency,[6],inactive
same,Potency,[7],inactive
same,Potency,[3],inactive
same,Potency,[9],inactive
NC(N)=NC(=O)c1nc(Cl)c(N)nc1N,Potency,[6],inactive
same,Potency,[7],7.43 µM (active)
same,Potency,[3],8.33 µM (active)
CCOc1ccn(-c2ccc(F)cc2)c(=O)c1C(=O)Nc1ccc(Oc2ccnc(N)c2Cl)c(F)c1,Potency,[1],8.33 µM (active)
same,Potency,[7],11.8 µM (active)
same,Potency,[3],3.32 µM (active)
same,Potency,[9],13.2 µM (active)
O=c1[nH]c(-c2ccc(C(F)(F)F)cc2)nc2c1CSCC2,Potency,[6],18.7 µM (active)
same,Potency,[3],inactive
NC(=O)C1CCCc2c1[nH]c1ccc(Cl)cc21 (stereo unspecified),Potency,[4],4.69 µM (active)
same,viability,[2],110%
same,Potency,[7],20.9 µM (active)
same,Potency,[3],16.6 µM (active)
same,Potency,[8],3.32 µM (active)
COc1cc(Nc2ncc3c(n2)-c2ccc(Cl)cc2C(c2c(F)cccc2OC)=NC3)ccc1C(=O)O,viability,[2],78.9%
same,Potency,[6],inactive
CC(c1cc2ccccc2s1)N(O)C(N)=O (stereo unspecified),Potency,[4],inactive
same,viability,[2],118%
same,Potency,[6],inactive
same,Potency,[7],inactive
same,Potency,[3],inactive
same,Potency,[8],3.32 µM (active)
Cc1cnc(Nc2ccc(OCCN3CCCC3)cc2)nc1Nc1cccc(S(=O)(=O)NC(C)(C)C)c1,Potency,[7],inactive
same,Potency,[3],0.469 µM (active)
same,Potency,[8],0.332 µM (active)
Cc1ccccc1C(OCCN(C)C)c1ccccc1 (stereo unspecified),Potency,[4],inactive
same,Potency,[6],inactive
same,Potency,[3],inactive
same,Potency,[8],inactive
O=C(Nc1cccnc1)N1CCC(Cc2cccc(Oc3ccc(C(F)(F)F)cn3)c2)CC1,Potency,[4],18.7 µM (active)
same,Potency,[6],18.7 µM (active)
same,Potency,[8],10.5 µM (active)
same,Potency,[9],14.8 µM (active)
N#Cc1ccc(C(c2ccc(C#N)cc2)n2cncn2)cc1,Potency,[4],16.6 µM (active)
same,Potency,[2],6.62 µM (active)
same,Potency,[6],16.6 µM (active)
same,Potency,[8],16.6 µM (active)
CCOC(=O)N[C@@H]1CC[C@@H]2[C@@H](C1)C[C@H]1C(=O)O[C@H](C)[C@H]1[C@@H]2C=Cc1ccc(-c2cccc(F)c2)cn1,Potency,[1],23.5 µM (active)
same,Potency,[3],16.6 µM (active)
CC1(C)Cc2c(-c3ccccc3)c(-c3ccc(Cl)cc3)c(CC(=O)O)n2C1,Potency,[2],20.9 µM (active)
same,Potency,[6],18.7 µM (active)
same,Potency,[7],18.7 µM (active)
same,Potency,[3],14.8 µM (active)
same,Potency,[8],14.8 µM (active)
same,Potency,[9],16.6 µM (active)
C[C@H](NC(=O)Cc1cc(F)cc(F)c1)C(=O)N[C@@H]1C(=O)N(C)c2ccccc2-c2ccccc21,Potency,[6],16.6 µM (active)
same,Potency,[8],inactive
C1COC(NC(C2CC2)C2CC2)=N1,Potency,[4],16.6 µM (active)
Cc1c(C)c2c(c(C)c1O)CCC(C)(COc1ccc(CC3SC(=O)NC3=O)cc1)O2 (stereo unspecified),Potency,[4],inactive
same,viability,[2],114%
same,Potency,[6],inactive
same,Potency,[3],inactive
same,Potency,[8],inactive
CCc1cc(Nc2nccc(-c3c(-c4ccc(OC)c(C(=O)Nc5c(F)cccc5F)c4)nc4ccccn34)n2)c(OC)cc1N1CCC(N2CCN(S(C)(=O)=O)CC2)CC1,Potency,[4],14.8 µM (active)
same,Potency,[3],1.18 µM (active)
same,Potency,[8],2.64 µM (active)
Cn1cc(-c2ccc3nnc(C(F)(F)c4ccc5ncccc5c4)n3n2)cn1,Potency,[9],inactive
O=C1CCc2cc(OCCCCc3nnnn3C3CCCCC3)ccc2N1,Potency,[4],inactive
same,Potency,[6],inactive
same,Potency,[8],inactive
COCC(=O)NCC=Cc1ccc2ncnc(Nc3ccc(Oc4ccc(C)nc4)c(C)c3)c2c1,Potency,[4],18.7 µM (active)
same,Potency,[7],16.6 µM (active)
same,Potency,[3],20.9 µM (active)
same,Potency,[8],18.7 µM (active)
CCCn1c(=O)c2[nH]c(C34CC5CC3C[C@@H](C5)C4)nc2n(CCC)c1=O,Potency,[4],inactive
same,Potency,[6],inactive
same,Potency,[9],inactive
COc1cc(Oc2ccnc3cc(OC)c(OC)cc23)ccc1NC(=O)NC(C)c1nccs1 (stereo unspecified),Potency,[4],20.9 µM (active)
same,Potency,[6],inactive
same,Potency,[9],inactive
